An excerpt weighted towards active compounds, which were near 3.6% of everything screened.
TGFb inhibitor – TGF-b pathway inhibition | HepG2 CAGA-GFP TGF-b/SMAD3 reporter, GFP fluorescence, 18 h; TGF-beta stimulated, 500 pg/mL final | Potency, µM (titrated, usually from 46.1 µM), for the others: at the top dose activity, negative = inhibition, hits mostly inhibitors | 410,000 tested, 1.2% active; also: % is scaled to controls: 0 for no effect and ±100 for the full control effect; nearly all actives have a fitted effect of over 65% in size
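HEPG2 CAGA-GFP cells (1000/well, DMEM with 1% FBS) were pre-incubated 2 h at 37 degrees C, given compound by pin tool, then stimulated with TGF-beta at 500 pg/mL final for 18 h before per-cell GFP fluorescence imaging.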
Nrf2 activator – activates Nrf2 signaling; AREc32 ARE-luciferase reporter (MCF7-derived line), luminescence, 24 h; Potency, µM (highest dose often 46.1 µM), for inactives: at the top dose activation, hits mostly activators; 410,000 tested, 0.31% active; AID 624171; also: % of control where 0% means no effect; nearly all actives have a fitted effect of over 65% in size
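Reporter line AREc32 (ARE-Fluc), seeded overnight in OPTI-MEM with 5% FBS; compound pin-transferred, 24 hr at 37 deg C, 5% CO2; luminescent read-out.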
Nrf2 block – Nrf2 pathway inhibition; A549 ARE-Fluc reporter, luciferase luminescence, 18-24 h; Potency, µM (top dose mostly 46 µM), without a hit: at the highest dose activity change, negative = inhibition, most hits filed as inhibitors; 360,000 tested, 2.1% active; also: % is scaled to controls: 0 for no effect and ±100 for the full control effect; nearly all actives have a fitted effect of over 60% in size
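Reporter: ARE-Fluc in A549. Exposure: 18-24 h, 37 °C, 5% CO2, 5% FBS OPTI-MEM. Readouts: fluorescent cytotoxicity (CellTiter-Fluor), then luminescent Nrf2 signal after BugLite.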
HepG2 tox-1 – kills HepG2 cells in TGF-b inhibitor counter-screen | HepG2 CAGA-GFP viability, ATP luminescence, 18 h | 410,000 tested, 0.76% active | AID 588856 | Potency, µM (series often up to 46.1 µM), for inactives: top-dose activity change, negative = cytotoxicity, most hits filed as cytotoxic
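CellTiter-Glo luminescence gave cytotoxicity after 18 hours at 37 degrees C. The cells were HepG2 CAGA-GFP in 1% FBS DMEM, stimulated with 500 pg/mL TGF-beta after compound addition. %Activity was normalised to no-cell wells (complete cell-killing) and DMSO (no toxicity), and curves were fitted and classified.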
A549 viability – A549 cytotoxicity, counter-screen for Nrf2 inhibitors. Potency, µM (top dose mostly 46 µM), for inactives: at the highest dose activity change, negative = cytotoxicity, usual class: inhibitors. A549 ARE-Fluc cells, CellTiter-Fluor viability, 18-24 h. AID 504648. 390,000 tested, 0.16% active; also: % is scaled to controls: 0 for no effect and ±100 for the full control effect
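A549 ARE_Fluc cells in 5% FBS OPTI-MEM were exposed to compounds in concentration-response for 18-24 h at 37 deg C. Viability was read by CellTiter-Fluor fluorescence (Ex 405/Em 525) after 30 min, before the luciferase read.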
TGFb confirm – confirmation of TGF-b signaling inhibitors in HepG2 reporter cells; shares compounds with TGFb inhibitor; HepG2 CAGA-GFP TGF-b reporter, GFP fluorescence, 18 h; cells stimulated with TGF-beta, 500 pg/mL; Potency, µM (titrated, usually from 46.1 µM), without a hit: top-dose activity, negative = inhibition, hits mostly inhibitors; 1,600 tested, 63% active; AID 720534; also: % is scaled to controls: 0 for no effect and ±100 for the full control effect; nearly all actives have a fitted effect of over 65% in size
HepG2 tox-2 – toxic to HepG2 cells in TGF-b counterscreen; 1,600 tested, 27% active; shares compounds with TGFb inhibitor; Potency, µM (highest dose often 46.1 µM), for the others: at the top dose activity, negative = cytotoxicity, hits mostly inhibitors; HepG2 CAGA-GFP viability, ATP luminescence, 18 h; cells stimulated with TGF-beta, 500 pg/mL; also: % is scaled to controls: 0 for no effect and ±100 for the full control effect; nearly all actives have a fitted effect of over 70% in size
TGFb CCL64 inh – blocks TGF-b signaling in CCL64 reporter cells; 1,600 tested, 41% active; Potency, µM (series often up to 46.1 µM), for the others: at the highest dose activity, negative = inhibition, usual class: inhibitors; CCL64 CAGA-GFP reporter, TGF-b stimulated, GFP fluorescence, 18 h; shares compounds with TGFb inhibitor; also: nearly all actives have a fitted effect of over 65% in size
COP TGFb inh – TGF-b inhibition validated with COP promoter. HepG2 COP-GFP TGF-b reporter, GFP fluorescence, 18 h; cells stimulated by added recombinant TGF-beta. 1,600 tested, 3% active. AID 720537. shares compounds with TGFb inhibitor. Potency, µM (titrated, usually from 46.1 µM), without a hit: at the highest dose activity, negative = inhibition, most hits filed as inhibitors; also: nearly all actives have a fitted effect of over 70% in size
An asterisk follows results filed as active; u = inconclusive; x = not tested or not shown. Calls follow the shape of the dose curve; as a rule, active = well fitted curve in the direction sought with a large enough effect; inconclusive = small, poorly fitted or top-dose-only effect, or another doubt; inactive = no such curve, though single readings can be large; an effect the other way counts as inactive or inconclusive. Potency is read from the fitted curve at half-maximal effect.

SMILES	TGFb inhibitor	Nrf2 activator	Nrf2 block	HepG2 tox-1	A549 viability	TGFb confirm	HepG2 tox-2	TGFb CCL64 inh	COP TGFb inh
O=C(Nc1nnc(SCc2ccc(F)cc2)s1)c1ccccn1	1.58µM*	u	u	-32.3%	u	u	u	18.4µM*	54.7%
COC(=O)CC(=O)CSc1nc(C)cc(C)c1C#N	-6.1%	0.0%	12.0%	0.9%	1.3%	x	x	x	x
CS(=O)(=O)c1ccc(C(=O)OCC(=O)NC(=O)C2CCCCC2)cc1[N+](=O)[O-]	10µM*	18.9%	-137.1%	-115.9%	u	11.6µM*	u	u	u
CCN(CC)CCCN1C(=O)C(O)=C(C(=O)c2sc(C)nc2C)C1c1ccco1 (centres undefined)	-3.6%	0.3%	17.1%	0.2%	-0.9%	x	x	x	x
COc1ccccc1Cc1c(-c2ccco2)nc2c(C)cc(Br)cn12	8.91µM*	u	x	-86.9%	x	7.31µM*	9.2µM*	4.61µM*	u
O=C(c1cccs1)N(C(=O)c1cccs1)c1ccc(Br)cn1	-26.2%	u	u	-64.6%	u	x	x	x	x
O=C(Nc1cc(Cl)ccc1Cl)C1CC(=O)N(c2ccccc2)C1 (centres undefined)	23.0%	-0.3%	-19.4%	5.3%	-1.0%	x	x	x	x
O=S(=O)(c1cccc(NC(=S)N2CCN(c3ccccc3F)CC2)c1)C(F)F	7.08µM*	8.1%	u	-29.1%	15.0%	7.31µM*	-8.7%	-0.3%	-4.8%
Cc1ccc(S(=O)(=O)Nc2ccccc2C(=O)Nc2nc(-c3ccc(F)cc3)cs2)cc1	5.62µM*	4.1%	u	-34.4%	u	5.17µM*	5.8µM*	5.17µM*	93.6%
COc1ccc(C[C@@H]2OC3(C=CC(=O)C=C3)O[C@H]2Cc2ccc(OC)cc2)cc1	2.82µM*	-3.5%	u	11.2µM*	u	2.31µM*	2.59µM*	0.82µM*	u
Cc1c(C(=O)O)sc2nc(-c3cccs3)cc(C(F)(F)F)c12	3.8%	19.2%	u	-16.3%	-1.7%	x	x	x	x
C=CCn1c(COc2cccc(C)c2)nnc1SC(C)C(=O)NC1CC1 (centres undefined)	-5.5%	-1.1%	-22.7%	0.3%	-2.8%	x	x	x	x
CC(NC(=O)C(=O)N1CCCCC1)C(c1cccs1)N1CCN(c2ccccc2F)CC1 (centres undefined)	7.1%	-0.1%	-3.8%	-19.5%	-0.4%	x	x	x	x
Cc1cccc(NC(=S)N/N=C/c2cccc([N+](=O)[O-])c2)c1	u	7.3%	-10.6%	-13.0%	-0.2%	x	x	x	x
O=C(C1=C[C@@H](C2CCCCC2)C[C@@H](OCc2ccc(CO)cc2)O1)N1CCN(Cc2ccc3c(c2)OCO3)CC1	11.2µM*	3.9%	u	7.2%	-20.5%	20.6µM*	-28.5%	u	54.7%
COc1ccc(N2C(=O)C3CCCN3C2c2cccc(C)c2)cc1 (centres undefined)	29.6%	0.2%	5.1%	1.6%	0.2%	x	x	x	x
O=C(NCCc1ccncc1)Nc1ccccc1	4.7%	0.1%	x	4.0%	4.3%	x	x	x	x
O=C1CS(=O)(=O)N(Cc2ccccc2F)c2ccc(Br)cc21	12.6µM*	0.7%	u	-24.1%	-7.7%	u	u	u	37.5%
CN1CCN(C(=O)c2ccccc2Nc2ccc(SC(F)F)cc2)CC1	-8.6%	-0.4%	7.5%	-15.7%	3.0%	x	x	x	x
COc1cc(OC)c2c(-c3cccc(-c4ccc(NC(C)=O)cc4)c3)cc(=O)oc2c1	4.47µM*	1.3%	u	-12.8%	-9.5%	1.64µM*	-14.0%	2.06µM*	13.2%
CC(C)C[C@H]1CNC(=S)N1C[C@H]1CCCN1C[C@H](CC(C)C)N1C[C@H](Cc2ccc(O)cc2)N(CC2CCCCCC2)C1=S	6.31µM*	-0.2%	x	11.2µM*	x	u	u	u	90.6%
O=C(Nc1ccc2c(c1)C(=O)NC2=O)c1cccc(C(F)(F)F)c1	5.3%	u	-10.9%	4.4%	-4.1%	x	x	x	x
COc1cccc(CNCc2ccc(OC)cc2OC)c1	-13.9%	-0.4%	-2.2%	1.4%	0.5%	x	x	x	x
CC(=O)c1c2c3c(c(Br)ccc3n(C)c1=O)C(=O)c1ccccc1-2	1.8%	12.0%	1.7%	5.7%	-18.8%	x	x	x	x
COc1ccc(S(=O)(=O)N2CCN(C/C=C/c3ccccc3)CC2)cc1NC(C)=O	0.0%	-0.5%	1.1%	-8.3%	-0.2%	x	x	x	x
SMILES	TGFb inhibitor	Nrf2 activator	Nrf2 block	HepG2 tox-1	A549 viability	TGFb confirm	HepG2 tox-2	TGFb CCL64 inh	COP TGFb inh
COC(=O)c1ccccc1NC1=C/C(=N\S(=O)(=O)c2cccs2)c2ccccc2C1=O	u	13.2%	-5.1%	-23.4%	u	7.31µM*	14.6µM*	3.26µM*	16.4µM*
Cc1ccc2nc(-c3ccco3)c(CC3CCCCC3)n2c1	10µM*	u	x	-32.1%	x	u	u	20.6µM*	16.3%
Cn1c(=O)c2c(nc(CN3CCc4ccccc4C3)n2Cc2ccccc2)n(C)c1=O	u	4.4%	u	-16.8%	-14.8%	x	x	x	x
O=C1C=CC2(C=C1)O[C@H](Cc1ccccc1)[C@@H](Cc1ccccc1)O2	4.47µM*	-2.7%	u	-120.0%	u	3.26µM*	6.51µM*	1.03µM*	u
Oc1ccc(C[C@H]2CNC(=S)N2C[C@H]2CCCN2C[C@H](Cc2ccccc2)N2C[C@H](Cc3ccc(O)cc3)N(CC3CCCCCC3)C2=S)cc1	7.08µM*	-2.9%	x	-111.9%	x	23.1µM*	u	13µM*	50.9%
Cc1ccc(S(=O)(=O)N2CCN(C(=O)c3ccc(N4CCCC4)c([N+](=O)[O-])c3)CC2)cc1	-4.9%	0.3%	-13.3%	44.9%	1.1%	x	x	x	x
COc1cc(OC)nc(C(NC(=O)C2CCN(Cc3ccc(N(C)C)cc3)CC2)c2ccc(F)cc2)n1 (centres undefined)	-0.7%	-0.4%	x	-5.5%	x	x	x	x	x
C/C(CC(=O)Nc1ccc(Cl)c(C(F)(F)F)c1)=N\NC(=O)c1ccccc1O	15.8µM*	8.5%	23.1µM*	-68.3%	u	u	u	u	102.0%

Assay outcomes: PubChem BioAssay, National Center for Advancing Translational Sciences (NCATS)
